Source: PubChem BioAssay (National Center for Advancing Translational Sciences (NCATS))
Shown are actives, neighbours in structure and some others; about 17% of the full set was active somewhere.
ATXN viability – Viability Counterscreen for Primary qHTS for Inhibitors of ATXN expression; S2 cells (HEK-293 line with an ATXN2-luciferase reporter) viability, CellTiter-Fluor protease fluorescence, 24 h; Potency, µM (titrated, usually from 56.7 µM), hits mostly cytotoxic; 0.49% of 400,000 active; note: nearly all actives have a fitted effect of over 40% in size
TDP1 cell CPT – qHTS for Inhibitors of human tyrosyl-DNA phosphodiesterase 1 (TDP1): qHTS in cells in presence of CPT; chicken DT40 Tdp1-/-;hTDP1 cells + 20 nM CPT, ATP luminescence, 48 h; Potency, µM (top dose mostly 46.2 µM), inactives show at the top dose activity change, negative = growth inhibition, actives largely listed as inhibitors; 12% of 420,000 active; AID 686979, 2013; note: % is set by controls: 0 for no effect and ±100 for the full control effect; nearly all actives have a fitted effect of over 55% in size
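Cell growth measured by CellTiter-Glo luminescence after a minimum 48 h, 37 C compound exposure with 20 nM CPT in Tdp1-knockout DT40 cells stably expressing hTDP1, seeded 400/well; qHTS titration format.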
HepG2 viability – qHTS for Inhibitors of TGF-b: Cytotox Counterscreen. HepG2 CAGA-GFP viability, ATP luminescence, 18 h. Potency, µM (top dose mostly 46.1 µM), for inactives: top-dose activity change, negative = cytotoxicity, most hits filed as cytotoxic. 0.76% of 410,000 active
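CellTiter-Glo luminescence gave cytotoxicity after 18 hours at 37 degrees C. The cells were HepG2 CAGA-GFP in 1% FBS DMEM, stimulated with 500 pg/mL TGF-beta after compound addition. %Activity was normalised to no-cell wells (complete cell-killing) and DMSO (no toxicity), and curves were fitted and classified.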
ATXN2 expr inh – Primary qHTS for Inhibitors of ATXN expression | 0.72% of 360,000 active | HEK-293 ATXN2-luciferase reporter, luminescence, 24 h | Potency, µM (highest dose often 57 µM), for inactives: top-dose activity change, negative = inhibition, most hits filed as inhibitors | AID 1745845, 2022; note: % is set by controls: 0 for no effect and ±100 for the full control effect; nearly all actives have a fitted effect of over 55% in size
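qHTS (up to 57 uM final) was run with 24 h compound exposure of reporter cells at 37 °C. Each well was multiplexed: SteadyGlo luminescence measured ATXN2-luciferase expression after a fluorogenic Gly-Phe-AFC viability readout (25 uM final).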
TGFb inhibitor – qHTS for Inhibitors of TGF-b; HepG2 CAGA-GFP TGF-b/SMAD3 reporter, GFP fluorescence, 18 h; TGF-beta stimulated, 500 pg/mL final; Potency, µM (doses to about 46.1 µM), without a hit: at the highest dose activity, negative = inhibition, hits mostly inhibitors; 1.2% of 410,000 active; note: % is set by controls: 0 for no effect and ±100 for the full control effect; nearly all actives have a fitted effect of over 65% in size
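Per well, imaged GFP fluorescence of HEPG2 CAGA-GFP cells gives the signal; cells get compound, then TGF-beta (500 pg/mL final), 18 h at 37 degrees C; %Activity versus -TGF-beta and +DMSO controls.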
DT40 TDP1 no CPT – qHTS for Inhibitors of human tyrosyl-DNA phosphodiesterase 1 (TDP1): qHTS in cells in absence of CPT; DT40 Tdp1-/- hTDP1 cells, no CPT, ATP luminescence, 48 h; Potency, µM (top dose mostly 46.2 µM), inactives show at the top dose activity change, negative = growth inhibition, usual class: inhibitors; 15% of 420,000 active; AID 686978, 2013; note: % is set by controls: 0 for no effect and ±100 for the full control effect; nearly all actives have a fitted effect of over 55% in size
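Growth kinetics read by CellTiter-Glo luminescence after ≥48 hr at 37 °C. Cells: DT40 Tdp1-/- stably carrying human TDP1, 400 per well, compound exposure in the absence of CPT (DMSO vehicle).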
An asterisk follows results filed as active; i = inactive; u = inconclusive; x = no result shown; [ ] = remark or other dose. Calls come from the whole dose curve; as a rule, active = well fitted curve in the direction sought with a large enough effect; inconclusive = small, poorly fitted or top-dose-only effect, or another doubt; inactive = no such curve, though single readings can be large; an effect the other way counts as inactive or inconclusive. Potency is the fitted concentration of half-maximal effect.

SMILES	ATXN viability	TDP1 cell CPT	HepG2 viability	ATXN2 expr inh	TGFb inhibitor	DT40 TDP1 no CPT
Cc1cccc2c(=O)cc(CSc3ccccc3NC(=O)c3cccc(F)c3)[nH]c12	i	-28.3%	-11.7%	6.7%	-11.4%	u
Cc1ccc(NC(=O)c2ncn(CCCN(C)CCc3ccccn3)n2)cc1C	u	-24.9%	-6.8%	-11.0%	-15.0%	-22.2%
C[C@@]12C(=O)N(c3cccc(F)c3)C(=O)N1[C@H](c1ccc(F)cc1)[C@@H]1C(=O)N(C3CCCCC3)C(=O)[C@@H]12	i	20.6µM*	0.1%	9.2%	u	u
CC1(C)CC(=O)CC(C)(C)N1OC(=O)c1ccncc1	i	5.0%	-0.5%	-4.6%	-7.2%	-7.3%
Cc1[nH]c2ccccc2c(=O)c1CN1CCCCC1	i	-12.7%	-13.2%	0.6%	0.0%	-11.4%
COc1ccc(OCC(=O)Nc2c(C(=O)N3CCN(c4ccccc4)CC3)oc3ccccc23)cc1	i	u	-2.2%	2.0%	-12.8%	-9.7%
CCc1ccc2occ(CC(=O)Nc3c(C(=O)c4ccc(F)cc4)oc4ccccc34)c2c1	i	-24.4%	-9.8%	-5.6%	-17.1%	u
CCOC(=O)c1nnc(-c2ccc(C)cc2)nc1Sc1ccccc1Cl	u	u	-11.9%	u	u	16.4µM*
Cc1ccc(OCCNC(=O)CCNC(=O)c2ccc(Cl)cc2)cc1	i	-9.8%	-5.1%	x	1.8%	-20.3%
O=C(CNC(=O)c1ccccc1Cl)N/N=C/c1ccc2c(c1)OCO2	u	u	0.0%	3.5%	-3.3%	u
Cc1cc(NCCCOC(C)C)n2c(nc3ccccc32)c1C#N	x	u	-9.6%	x	-6.0%	25.9µM*
COc1ccc(-n2c(=O)c3c4c(sc3n(Cc3ccc(C)cc3C)c2=O)CCC4)c(OC)c1	i	18.4µM*	5.62µM*	5.1%	1.4%	u
CCN(CC)C(=O)c1sc(NC(=O)c2ccoc2C)c(C(=O)OC)c1C	i	u	-7.4%	-10.1%	7.5%	20.6µM*
Sc1oc(-c2ccccc2)cc1C=Nc1ccccc1	u	5.8µM*	-2.5%	36.3%	u	16.4µM*
COC(=O)c1ccc(-c2nc(-c3ccc(OC)c(OC)c3)no2)cc1	i	1.3%	5.2%	10.2%	17.1%	u
O=C(COc1ccc(Cl)cc1)Nc1cccc(S(=O)(=O)NCc2ccco2)c1	i	-15.5%	-6.7%	4.1%	-7.7%	-16.5%
O=C(CSc1ccc(Cl)cc1)N1CCN(c2ccc([N+](=O)[O-])cc2Cl)CC1	i	u	-23.2%	u	-2.7%	18.4µM*
Cc1cccc(N2CCN(S(=O)(=O)c3nnc(NC(=O)c4ccc(Cl)cc4)s3)CC2)c1	i	u	2.9%	10.3%	-10.2%	u
COc1ccc(OC)c(CC(=O)Nc2ccc3c(c2)c(=O)n(C)n3Cc2cccc(C(F)(F)F)c2)c1	i	29.1µM*	-26.7%	0.0%	-11.5%	u
Cc1c(C(=O)OC/C(O)=C(\C#N)c2nc3ccccc3[nH]2)oc2ccccc12	u	6.1%	-55.9%	u	12.6µM*	-20.4%
O=C1[C@H]2[C@@H](c3ccc(F)cc3)N3C(=O)N(c4cccc(Cl)c4)C(=O)[C@@]3(Cc3ccc(Cl)cc3)[C@H]2C(=O)N1C1CCCCC1	i	16.4µM*	1.6%	12.4%	-4.8%	u
O=C(NCCc1ccccc1)C(=O)NCC1CCCN1S(=O)(=O)c1ccccc1 (stereo not given)	i	13µM*	1.8%	-29.9%	-10.9%	10.3µM*
CC(=O)c1cccc(NS(=O)(=O)c2ccc3[nH]c4c(c3c2)CCCCCC4)c1	u	u	-82.1%	-29.5%	u	20.6µM*
Cc1cnc(CNC(=O)c2ccc3oc(C(C)C)nc3c2)[nH]1	i	5.6%	-29.0%	0.5%	-9.4%	3.2%
CCOc1ccccc1NS(=O)(=O)c1ccc2c(c1)n(C)c(=O)c(=O)n2C	i	-6.9%	5.6%	-0.7%	-6.8%	-2.4%
SMILES	ATXN viability	TDP1 cell CPT	HepG2 viability	ATXN2 expr inh	TGFb inhibitor	DT40 TDP1 no CPT
CCCCCCC(=O)N(O)C1CC(=O)N(c2ccc(C)cc2)C1=O (stereo not given)	x	2.91µM*	-67.4%	x	12.9%	5.8µM*
COC(=O)c1cnn(-c2ccc(C(=O)Nc3cccc(C(C)=O)c3)cc2)c1N	i	2.0%	-9.4%	8.5%	-1.9%	5.1%
CCCN1C(=O)C(O)(C2COC(C)(C)CC2=O)c2ccccc21 (stereo not given)	i	3.66µM*	3.5%	-7.5%	-25.6%	13µM*
COC(=O)CSc1ncccc1-c1nc2ccccc2[nH]1	i	-25.9%	-3.8%	13.5%	-8.2%	u
COc1ccc(C(=O)Nc2ccc3oc(-c4cccnc4)nc3c2)cc1OC	i	7.31µM*	-3.3%	-23.7%	-9.7%	u
CC1CCC2C(=O)N(c3ccc(S(=O)(=O)c4ccccc4)cc3)C(=O)C2C1 (stereo not given)	i	12.4%	-0.7%	2.7%	-35.9%	-3.6%
COc1ccc([C@@H](NC(=O)OC(C)(C)C)C(=O)OC(C)(C)C)cc1	i	u	-9.4%	-3.8%	16.7%	u
Cc1ccccc1CSCC(=O)c1c(N)n(CC(C)C)c(=O)n(C)c1=O	i	u	-3.9%	-13.9%	3.1%	23.1µM*
CCc1cc(/C=C/c2ccnc3ccccc23)ccc1N(C)C	x	5.01µM*	-56.9%	x	-3.1%	2.82µM*
O=C(O)c1ccccc1NC(=O)C1CCN(S(=O)(=O)c2cccc3nsnc23)CC1	i	-20.3%	-57.4%	-14.6%	-3.8%	16.4µM*
